The test system of the test is murine 3T3 fibroblasts. Kind of test: primary screen, percent viability or growth; higher = less effect of the substance. On the procedure:
Similarly, for measuring the cytotoxicity concentration (CC50) for 3T3 fibroblast cells, cultures were incubated with drugs for 72 hours and developed using Alamar Blue (Alamar Biosciences Inc, Sacramento, CA) as previously described.
Regarding `Cc1c(O)c(O)cc2c1CC=C1[C@@]2(C)CC[C@@]2(C)[C@@H]3C[C@](C)(C(=O)O)CC[C@]3(C)CC[C@]12C`, the “Mammalian (3T3) cell % growth at 10 uM” value is recorded as 0.1%. As for `CC1=C(O)C(=O)C=C2C1=CC=C1[C@@]2(C)CC[C@@]2(C)[C@@H]3C[C@](C)(C(=O)O)CC[C@]3(C)CC[C@]12C`, the “Mammalian (3T3) cell % growth at 10 uM” value is recorded as 1%. For `CC(C)c1ccc2c(c1O)CC[C@H]1C3=C(CC[C@]21C)C(=O)OC3`, the “Mammalian (3T3) cell % growth at 10 uM” value was found to be 83.1%. The figure for `O=C1C=C2C=C[C@@H]3C[C@@]2(O1)[C@H]1CCCCN31` is 75%; for `C[C@@H]1CC[C@H]2[C@@H](C)C(=O)O[C@@H]3O[C@@]4(C)CC[C@@H]1[C@]32OO4` it is 77.6%. As to `CC[C@@]1(O)C(=O)OCc2c1cc1n(c2=O)Cc2cc3ccccc3nc2-1`, the “Mammalian (3T3) cell % growth at 10 uM” value came out at 94.3%. `COc1ccc(C[C@H]2NC[C@H](O)[C@H]2OC(C)=O)cc1`: the “Mammalian (3T3) cell % growth at 10 uM” value turned out to be 10.3%.

The values above are taken from paper PMC4102417.
